Autofluor counter: counter-screen for toxin protease inhibitors: compound fluorescence; compound autofluorescence counterscreen, microsphere flow cytometry; stronger effect = higher value; fluorescence intensity (concentration not given with the values); 3.1% of 360,000 active; in the data active means fluorescence intensity above about 16000; inconclusive means no clear call, values can overlap the other calls
PfHsp40 yeast: compounds rescuing yeast from Plasmodium falciparum HSP40 toxicity. S. cerevisiae expressing PfHsp40, growth rescue, ATP luminescence. growth rescue, % at 12.5 µM. 0.68% of 340,000 active. AID 504582; in the data active means growth rescue above about 28%, passing the limit was not always enough; inconclusive means no clear call, values can overlap the other calls;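 further: yeast W303a lacking pdr1 and pdr3 grown in galactose medium; growth measured after three days at 30 °C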
MazF activator: activators of E. coli MazEF toxin-antitoxin RNase; P0AE70; FAM/BHQ RNA-DNA oligo cleavage fluorescence, 5 h; activation, % at 20 µM; 0.32% of 350,000 active; in the data active means activation above about 50%
Target sequence (P0AE70 whole entry, looked up): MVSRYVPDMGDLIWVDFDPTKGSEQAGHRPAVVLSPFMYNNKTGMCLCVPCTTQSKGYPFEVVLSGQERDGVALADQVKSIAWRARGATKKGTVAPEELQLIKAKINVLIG
BoNT-A LC inh2: blocks Botulinum neurotoxin A light chain protease; multiplex microsphere protease substrate cleavage, flow cytometry; inhibition, % at 10 µM; 0.17% of 360,000 active; further: plate controls were buffer without enzyme for full effect and enzyme alone for no effect
Anthrax LF prot: blocks Bacillus anthracis lethal factor protease; multiplex microsphere protease cleavage assay, LF; inhibition, % at 10 µM; P15917; 0.12% of 360,000 active; AID 588501; further: plate controls were buffer without enzyme for full effect and enzyme alone for no effect
BoNT-F LC inh: BoNT F light chain protease inhibition. inhibition, % at 10 µM. Multiplex microsphere protease cleavage assay, flow cytometry. AID 588497. 0.22% of 360,000 active; in the data active means inhibition above about 35%, passing the limit was not always enough; inconclusive means no clear call, values can overlap the other calls; further: plate controls were buffer without enzyme for full effect and enzyme alone for no effect
Numbers without * were called inactive; ? = inconclusive; . = not tested or not shown. Compounds with a hit are over-represented: about 4.3% of the library has one in this group of screens. Unless noted, no stated cut-off is given here; in the data, active means inhibition above about 30%; inconclusive means no clear call, values can overlap the other calls; inactive means below that.

SMILES	Autofluor counter	PfHsp40 yeast	MazF activator	BoNT-A LC inh2	Anthrax LF prot	BoNT-F LC inh
CN1CCN(C(=O)Nc2cccc3ccccc23)CC1	18834*	0	2	3	-7	3
CN(C)c1ncc(S(=O)(=O)c2ccc(Cl)cc2)c(-c2ccc(Cl)cc2Cl)n1	10495	0	-1	0	9	-2
CN(CCc1cnn(C)c1)C(=O)C1CCC(=O)N(CC2CCCCC2)C1 (stereo not drawn)	4824	1	1	-1	-1	1
COc1ccc(NC(=O)CS(=O)c2ccc(Br)cc2)cc1 (stereo not drawn)	6001	0	4	-1	-2	-5
COc1ccc(NC(=S)NNC(=O)C(C)n2nc(C)c([N+](=O)[O-])c2C)cc1 (stereo not drawn)	7710	0	9	0	-6	2
COc1ccccc1OCC(=O)N(Cc1nc(-c2ccccc2)no1)C(C)C	2941	1	-24	1	-5	-17
Cc1nc2ccccc2n1CC(=O)NCc1ccccc1	22747*	1	10	1	0	4
CCCNC(=O)c1cc(S(=O)(=O)N2CCc3ccccc32)ccc1F	16850*	0	0	-3	0	-4
CCCc1[nH]n(-c2ccc([N+](=O)[O-])cc2)c(=O)c1C(C)=NCc1ccncc1	4626	-1	11	0	-2	-5
CCCCC(=O)Nc1ccc(C(=O)NCCc2ccccc2)cc1	6283	-2	-3	0	-3	-2
Clc1cccc(-c2ccc3nccn3c2)c1Cl	2952	.	.	0	-7	-5
CCCn1c(SCC(=O)Nc2ccc(F)c(Cl)c2)nc(O)cc1=O	2902	1	-6	2	1	4
S=C1NC[C@H](c2ccccc2)N1CCCCC1CCCCC1	4034	330*	3	0	-2	-2
Cc1cc(C(=O)N2CCN(c3ccccc3)CC2)c(C)o1	17012*	1	1	-2	-1	-2
CCOC(=O)c1c(C)c(C(=O)NCCCOC(C)C)c(C)n1C	19718*	-1	6	2	-6	2
CCc1c(C)sc(NC(=O)CSc2nc3c(c(C(F)(F)F)n2)CCc2ccccc2-3)c1C#N	21133*	2	-3	-4	-1	-3
CC(C)Cn1c(N)c(C(=O)COC(=O)C2Cc3ccccc3CN2S(C)(=O)=O)c(=O)n(C)c1=O (stereo not drawn)	3991	50*	-9	0	-1	-6
CCN(Cc1nc(-c2cccc(C)c2)no1)C(=O)c1ccco1	4519	2	1	0	-2	-2
CC(C)OP(=O)(OC(C)C)C(NC(=O)c1ccc(Br)cc1)c1ccccc1 (stereo not drawn)	21425*	1	1	-2	-1	-1
CC(C)(C)OC(=O)NCCCCCNC(=O)c1nc[nH]c1C(=O)NCCCCCNC(=O)OC(C)(C)C	2800	45*	-4	0	-2	-2
CC1(C)C(c2cccs2)=[N+]([O-])C2(CCCCC/C2=N\O)N1O (stereo not drawn)	24784*	2	11	-2	-1	-4
O=C1NC2=C(C(=O)CCC2)C(c2ccc(OC(F)F)cc2)N1 (stereo not drawn)	3660	0	-14	-3	6	1
COc1ccc(CNC(=O)[C@H](C)NC(=O)C2CCN(C(=O)[C@@H](N)Cc3ccccc3)CC2)cc1	5348	0	11	0	-3	-7
CCOC(=O)CN1C(=O)C(CC)Oc2ccc(Cl)cc21 (stereo not drawn)	21455*	2	-3	-4	-1	-5
CCOc1ccc(N/C=C/C(=O)c2ccc(OC)cc2)c([N+](=O)[O-])c1	10956	0	91*	-2	0	-6
SMILES	Autofluor counter	PfHsp40 yeast	MazF activator	BoNT-A LC inh2	Anthrax LF prot	BoNT-F LC inh
O=C(Nc1ccc(O)c(-c2nc3ccccc3s2)c1)c1cccs1	2576	1	53*	0	-1	-4
COc1cccc(NC(=O)COC(=O)c2c(C)nn(-c3ccccc3)c2C)c1	6724	4	3	0	-3	-5
COc1ccc(-c2nc3ccccc3c(=O)n2-c2cccnc2)cc1	22591*	0	-2	?	0	-2
Cc1cccc(NC(=O)CN(C)C(=O)/C=C/c2ccccc2)c1C	?	0	-13	0	-1	6
CCN(CCCNC(=O)Cn1ncc2c([nH]c3ccc(C)cc32)c1=O)c1cccc(C)c1	4512	1	0	0	1	6
COCCOC(=O)c1c(C)n(C)c2ccc(OC(=O)c3cccs3)cc12	16814*	2	5	-2	-2	-5
CCOc1ccc(S(=O)(=O)N2CCN(CC(O)COc3cccc([N+](=O)[O-])c3)CC2)cc1 (stereo not drawn)	4658	0	0	-2	2	3
CCc1ccccc1NC(=O)c1cnccn1	21346*	-1	0	-2	0	-4
